Results taken from PMC5540273 (PLoS ONE, 2017).

system: WNK2; details: concentration: 1 μM,replicates: in singlicate; n = 1
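Further: KINOMEscan kinase panel screen.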

Structure (SMILES)	%Inh
CNC(=O)c1ccccc1Sc1ccc2c(/C=C/c3ccccn3)n[nH]c2c1	11%
NC(=O)c1cc(-c2ccccc2)cc2c(C3CCNCC3)c[nH]c12 [GSK301362]	6%
C[C@H]1Oc2cc(cnc2N)-c2c(nn(C)c2C#N)CN(C)C(=O)c2ccc(F)cc21	2%
Cc1ccc2c(-c3ccncc3)c(-c3ccc(F)cc3)nn2c1.Cl [GW461484]	0%
CCN(CC)CCCCNc1ncc2cc(-c3c(Cl)cccc3Cl)c(NC(=O)NC(C)(C)C)nc2n1	51%
O=C(NCCCN1CCOC1=O)c1cnc(NCc2cc(Cl)ccc2Cl)nc1NC1CCCC1	0%
Nc1nc(Nc2ccccc2)cc(-c2ccc3c(N)n[nH]c3c2)n1 [GSK2225749]	0%
Cc1ccc(-n2nc(C(C)(C)C)cc2NC(=O)Nc2ccc(OCCN3CCOCC3)c3ccccc23)cc1 [GW839464]	1%
O=C(NCCNc1ccnc(NCc2ccc(F)cc2)n1)c1cc2ccccc2s1 [GSK1379944]	1%

system: WNK3; details: concentration: 1 μM,replicates: in singlicate; n = 1

Structure (SMILES)	%Inh
Cc1n[nH]c2ccc(-c3cc(OC[C@@H](N)Cc4ccccc4)cnc3-c3ccoc3)cc12.O=C(O)C(F)(F)F.O=C(O)C(F)(F)F [GSK507358]	0%
Cl.Oc1cc(-c2nc(-c3ccccc3)[nH]c2-c2ccncc2)ccc1Cl [SB-386023]	0%
CCn1c(-c2nonc2N)nc2c(C#CC(C)(C)O)nc(OCCN)cc21.Cl.Cl [GSK902056]	28%
CCN(CC)CCOc1ccc(Nc2ncc3cc(-c4c(Cl)cccc4Cl)c(=O)n(C)c3n2)cc1 [SB-601273]	66%
CC(C)Nc1cc(-c2ccc3c(N)n[nH]c3c2)nc(N)n1 [GSK2221681]	0%
C=CC(=O)Nc1cc2c(Nc3ccc(F)c(Cl)c3)ncnc2cc1OCCCN1CCOCC1 [GW781483]	20%
C[C@@H](Oc1cc(-c2cnn(C3CCNCC3)c2)cnc1N)c1c(Cl)ccc(F)c1Cl	0%
CN(C)CCOc1ccc(-c2cc(-c3c[nH]nc3-c3ccccn3)ccn2)cc1 [GW835314]	0%
Cc1cc(C(=O)Nc2ccc(Oc3ccc4nc(NC(=O)C5CC5)cn4n3)cc2)nn1-c1ccccc1	0%
Cl.Cl.Nc1nc(-c2ccc3c(N)n[nH]c3c2)cc(N2CCCC(NC(=O)c3ccccc3)C2)n1 (stereo not drawn) [GSK2286775]	19%
COc1ccc(C[C@@H](CN)NC(=O)c2cc(Br)c(-c3ccnc4[nH]ccc34)s2)cc1.Cl.Cl [GSK1389063]	5%
Cc1cc2cn[nH]c2cc1-c1cccc2c(N)c(C(N)=O)nnc12	23%
Cl.Cl.NC[C@H](CC1CCCCC1)NC(=O)c1cc(Br)c(-c2ccnc3[nH]ccc23)s1 [GSK1581427]	5%
Cl.Cl.NC[C@H](Cc1ccc(C(F)(F)F)cc1)NC(=O)c1cc(Br)c(-c2ccnc3[nH]ccc23)s1 [GSK1487252]	13%
Cc1occc1-c1nc(N)c(OC[C@@H](N)Cc2c[nH]c3ccccc23)cc1-c1cc2c(C)n[nH]c2cn1 [GSK1660450]	0%
C[C@@H]1CCN(C(=O)CC#N)C[C@@H]1N(C)c1ncnc2[nH]ccc12	0%
CN(C)CC(O)COc1ccc(Nc2nccc(-c3cnn4nc(N5CCOCC5)ccc34)n2)cc1 (stereo not drawn) [GW767488]	18%
CC(C)N1C(=O)Cc2cc(Nc3ncc(C(F)(F)F)c(NCc4cccc(S(C)(=O)=O)c4)n3)ccc21	0%
CNC(=O)c1ccccc1Sc1ccc2c(/C=C/c3ccccn3)n[nH]c2c1	0%
NC(=O)c1cc(-c2ccccc2)cc2c(C3CCNCC3)c[nH]c12 [GSK301362]	17%
C[C@H]1Oc2cc(cnc2N)-c2c(nn(C)c2C#N)CN(C)C(=O)c2ccc(F)cc21	0%
Cc1ccc2c(-c3ccncc3)c(-c3ccc(F)cc3)nn2c1.Cl [GW461484]	26%
CCN(CC)CCCCNc1ncc2cc(-c3c(Cl)cccc3Cl)c(NC(=O)NC(C)(C)C)nc2n1	0%
O=C(NCCCN1CCOC1=O)c1cnc(NCc2cc(Cl)ccc2Cl)nc1NC1CCCC1	0%
Nc1nc(Nc2ccccc2)cc(-c2ccc3c(N)n[nH]c3c2)n1 [GSK2225749]	7%
Cc1ccc(-n2nc(C(C)(C)C)cc2NC(=O)Nc2ccc(OCCN3CCOCC3)c3ccccc23)cc1 [GW839464]	0%
O=C(NCCNc1ccnc(NCc2ccc(F)cc2)n1)c1cc2ccccc2s1 [GSK1379944]	4%

system: WNK4; details: concentration: 1 μM,replicates: in singlicate; n = 1

Structure (SMILES)	%Inh
Cc1n[nH]c2ccc(-c3cc(OC[C@@H](N)Cc4ccccc4)cnc3-c3ccoc3)cc12.O=C(O)C(F)(F)F.O=C(O)C(F)(F)F [GSK507358]	6%
Cl.Oc1cc(-c2nc(-c3ccccc3)[nH]c2-c2ccncc2)ccc1Cl [SB-386023]	38%
CCn1c(-c2nonc2N)nc2c(C#CC(C)(C)O)nc(OCCN)cc21.Cl.Cl [GSK902056]	2%
CCN(CC)CCOc1ccc(Nc2ncc3cc(-c4c(Cl)cccc4Cl)c(=O)n(C)c3n2)cc1 [SB-601273]	42%
CC(C)Nc1cc(-c2ccc3c(N)n[nH]c3c2)nc(N)n1 [GSK2221681]	0%
C=CC(=O)Nc1cc2c(Nc3ccc(F)c(Cl)c3)ncnc2cc1OCCCN1CCOCC1 [GW781483]	0%
C[C@@H](Oc1cc(-c2cnn(C3CCNCC3)c2)cnc1N)c1c(Cl)ccc(F)c1Cl	8%
CN(C)CCOc1ccc(-c2cc(-c3c[nH]nc3-c3ccccn3)ccn2)cc1 [GW835314]	0%
Cc1cc(C(=O)Nc2ccc(Oc3ccc4nc(NC(=O)C5CC5)cn4n3)cc2)nn1-c1ccccc1	10%
Cl.Cl.Nc1nc(-c2ccc3c(N)n[nH]c3c2)cc(N2CCCC(NC(=O)c3ccccc3)C2)n1 (stereo not drawn) [GSK2286775]	0%
COc1ccc(C[C@@H](CN)NC(=O)c2cc(Br)c(-c3ccnc4[nH]ccc34)s2)cc1.Cl.Cl [GSK1389063]	0%
Cc1cc2cn[nH]c2cc1-c1cccc2c(N)c(C(N)=O)nnc12	11%
Cl.Cl.NC[C@H](CC1CCCCC1)NC(=O)c1cc(Br)c(-c2ccnc3[nH]ccc23)s1 [GSK1581427]	0%
Cl.Cl.NC[C@H](Cc1ccc(C(F)(F)F)cc1)NC(=O)c1cc(Br)c(-c2ccnc3[nH]ccc23)s1 [GSK1487252]	39%
Cc1occc1-c1nc(N)c(OC[C@@H](N)Cc2c[nH]c3ccccc23)cc1-c1cc2c(C)n[nH]c2cn1 [GSK1660450]	0%
C[C@@H]1CCN(C(=O)CC#N)C[C@@H]1N(C)c1ncnc2[nH]ccc12	0%
CN(C)CC(O)COc1ccc(Nc2nccc(-c3cnn4nc(N5CCOCC5)ccc34)n2)cc1 (stereo not drawn) [GW767488]	0%
CC(C)N1C(=O)Cc2cc(Nc3ncc(C(F)(F)F)c(NCc4cccc(S(C)(=O)=O)c4)n3)ccc21	23%
CNC(=O)c1ccccc1Sc1ccc2c(/C=C/c3ccccn3)n[nH]c2c1	0%
NC(=O)c1cc(-c2ccccc2)cc2c(C3CCNCC3)c[nH]c12 [GSK301362]	41%
C[C@H]1Oc2cc(cnc2N)-c2c(nn(C)c2C#N)CN(C)C(=O)c2ccc(F)cc21	0%
Cc1ccc2c(-c3ccncc3)c(-c3ccc(F)cc3)nn2c1.Cl [GW461484]	22%
CCN(CC)CCCCNc1ncc2cc(-c3c(Cl)cccc3Cl)c(NC(=O)NC(C)(C)C)nc2n1	0%
O=C(NCCCN1CCOC1=O)c1cnc(NCc2cc(Cl)ccc2Cl)nc1NC1CCCC1	18%
Nc1nc(Nc2ccccc2)cc(-c2ccc3c(N)n[nH]c3c2)n1 [GSK2225749]	0%
Cc1ccc(-n2nc(C(C)(C)C)cc2NC(=O)Nc2ccc(OCCN3CCOCC3)c3ccccc23)cc1 [GW839464]	0%
O=C(NCCNc1ccnc(NCc2ccc(F)cc2)n1)c1cc2ccccc2s1 [GSK1379944]	3%
